# Assay results published in PubChem BioAssay AID1159580 (chemical genetic matrix, 2015).
# The campaign covered roughly 5,500 compounds. About 2,000 (36%) were called active. Inconclusive results (about 18%) are left out. Some of the results follow. Values without a mark were called inactive. Cut-off read from the data, not from the text of the source: active = normalized growth mostly below about 0.91 (no sharp cut-off); inconclusive = no clear call, values can overlap the other calls; inactive = mostly above about 0.92.
# Assay: chemical genetic growth profiling, strain panel (AID 1159580);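 note: tested at 20 µM; growth read once vehicle control cultures reached saturation at 30 °C; 1 = growth at the plate median or of vehicle wells; lower values mean less growth of the strain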
# Conditions: growth OD
compound,measurement,setting,value
COC(=O)Nc1nc2ccc(Sc3ccccc3)cc2[nH]1,normalized growth,"S. cerevisiae deletion strains, locus YJR075W, strain HOC1, active compounds read low",0.982
same,normalized growth,"S. cerevisiae deletion strains, locus YKL009W, strain mrt4, active compounds read low",0.951
same,normalized growth,"S. cerevisiae deletion strains, locus YKL068W, active compounds read low",0.996
same,normalized growth,"S. cerevisiae deletion strains, locus YKL085W, strain MDH1 (second series), active compounds read low",0.959
same,normalized growth,"S. cerevisiae deletion strains, locus YKL085W, strain MDH1, active compounds read low",0.959
same,normalized growth,"S. cerevisiae deletion strains, locus YKL160W, strain elf1, active compounds read low",0.997
same,normalized growth,"S. cerevisiae deletion strains, locus YKL190W, strain CNB1, active compounds read low",0.996
same,normalized growth,"S. cerevisiae deletion strains, locus YKR001C, strain vps1, active compounds read low",0.978
same,normalized growth,"S. cerevisiae deletion strains, locus YKR026C, strain gcn3, active compounds read low",0.98
same,normalized growth,"S. cerevisiae deletion strains, locus YKR091W, strain srl3, active compounds read low",1.01
same,normalized growth,"S. cerevisiae deletion strains, locus YLL001W, strain dnm1, active compounds read low",1
same,normalized growth,"S. cerevisiae deletion strains, locus YLL026W, active compounds read low",0.992
same,normalized growth,"S. cerevisiae deletion strains, locus YLL041C, strain sdh2, active compounds read low",0.989
same,normalized growth,"S. cerevisiae deletion strains, locus YLR027C, strain aat2, active compounds read low",0.995
same,normalized growth,"S. cerevisiae deletion strains, locus YLR039C, strain RIC1, active compounds read low",0.95
same,normalized growth,"S. cerevisiae deletion strains, locus YLR058C, strain SHM2, active compounds read low",0.996
same,normalized growth,"S. cerevisiae deletion strains, locus YLR102C, strain apc9, active compounds read low",1
same,normalized growth,"S. cerevisiae deletion strains, locus YLR113W, strain HOG1, active compounds read low",0.957
same,normalized growth,"S. cerevisiae deletion strains, locus YLR221C, strain rsa3, active compounds read low",0.992
same,normalized growth,"S. cerevisiae deletion strains, locus YLR258W, strain gsy2, active compounds read low",0.99
same,normalized growth,"S. cerevisiae deletion strains, locus YLR262C, strain YPT6 (second series), active compounds read low",0.921
same,normalized growth,"S. cerevisiae deletion strains, locus YLR262C, strain YPT6, active compounds read low",0.965
same,normalized growth,"S. cerevisiae deletion strains, locus YLR268W, strain sec22, active compounds read low",1.01
same,normalized growth,"S. cerevisiae deletion strains, locus YLR320W, strain mms22, active compounds read low",0.998
same,normalized growth,"S. cerevisiae deletion strains, locus YLR330W, strain CHS5, active compounds read low",0.994
same,normalized growth,"S. cerevisiae deletion strains, locus YLR342W, strain FKS1 (second series), active compounds read low",0.93
same,normalized growth,"S. cerevisiae deletion strains, locus YLR342W, strain FKS1, active compounds read low",0.983
same,normalized growth,"S. cerevisiae deletion strains, locus YLR357W, strain rsc2, active compounds read low",0.951
same,normalized growth,"S. cerevisiae deletion strains, locus YLR370C, strain arc18, active compounds read low",1
same,normalized growth,"S. cerevisiae deletion strains, locus YLR371W, strain rom2, active compounds read low",1.01
same,normalized growth,"S. cerevisiae deletion strains, locus YLR384C, strain iki3, active compounds read low",0.996
same,normalized growth,"S. cerevisiae deletion strains, locus YLR418C, strain cdc73, active compounds read low",0.918
same,normalized growth,"S. cerevisiae deletion strains, locus YML016C, strain PPZ1, active compounds read low",0.989
same,normalized growth,"S. cerevisiae deletion strains, locus YML032C, strain rad52, active compounds read low",1
same,normalized growth,"S. cerevisiae deletion strains, locus YML120C, strain ndi1, active compounds read low",0.98
same,normalized growth,"S. cerevisiae deletion strains, locus YML124C, strain tub3, active compounds read low",0.181 (active)
same,normalized growth,"S. cerevisiae deletion strains, locus YMR058W, strain fet3, active compounds read low",0.994
same,normalized growth,"S. cerevisiae deletion strains, locus YMR078C, strain ctf18, active compounds read low",1.01
same,normalized growth,"S. cerevisiae deletion strains, locus YMR125W, strain sto1, active compounds read low",0.984
same,normalized growth,"S. cerevisiae deletion strains, locus YMR129W, active compounds read low",1
same,normalized growth,"S. cerevisiae deletion strains, locus YMR205C, strain PFK2, active compounds read low",0.988
same,normalized growth,"S. cerevisiae deletion strains, locus YMR223W, strain ubp8, active compounds read low",0.968
same,normalized growth,"S. cerevisiae deletion strains, locus YMR231W, strain pep5, active compounds read low",0.984
same,normalized growth,"S. cerevisiae deletion strains, locus YMR263W, strain SAP30, active compounds read low",0.973
same,normalized growth,"S. cerevisiae deletion strains, locus YMR307W, strain GAS1, active compounds read low",0.974
same,normalized growth,"S. cerevisiae deletion strains, locus YNL067W, strain RPL9B, active compounds read low",0.996
same,normalized growth,"S. cerevisiae deletion strains, locus YNL071W, strain lat1, active compounds read low",0.988
same,normalized growth,"S. cerevisiae deletion strains, locus YNL128W, strain TEP1, active compounds read low",1.01
same,normalized growth,"S. cerevisiae deletion strains, locus YNL153C, strain GIM3, active compounds read low",0.0686 (active)
same,normalized growth,"S. cerevisiae deletion strains, locus YNL183C, strain NPR1, active compounds read low",0.893
same,normalized growth,"S. cerevisiae deletion strains, locus YNL209W, strain ssb2, active compounds read low",1.01
same,normalized growth,"S. cerevisiae deletion strains, locus YNL233W, strain BNI4, active compounds read low",0.977
same,normalized growth,"S. cerevisiae deletion strains, locus YNL248C, strain rpa49, active compounds read low",0.999
same,normalized growth,"S. cerevisiae deletion strains, locus YNL250W, strain rad50, active compounds read low",1
same,normalized growth,"S. cerevisiae deletion strains, locus YNL271C, strain bni1, active compounds read low",1.01
same,normalized growth,"S. cerevisiae deletion strains, locus YNL298W, strain CLA4, active compounds read low",0.99
same,normalized growth,"S. cerevisiae deletion strains, locus YNL307C, strain MCK1, active compounds read low",0.993
same,normalized growth,"S. cerevisiae deletion strains, locus YNL322C, strain KRE1 (second series), active compounds read low",0.988
same,normalized growth,"S. cerevisiae deletion strains, locus YNL322C, strain KRE1, active compounds read low",1
same,normalized growth,"S. cerevisiae deletion strains, locus YNR049C, strain mso1, active compounds read low",0.997
same,normalized growth,"S. cerevisiae deletion strains, locus YNR052C, strain pop2, active compounds read low",1
same,normalized growth,"S. cerevisiae deletion strains, locus YOL006C, strain TOP1, active compounds read low",0.981
same,normalized growth,"S. cerevisiae deletion strains, locus YOL012C, strain htz1",0.49
same,normalized growth,"S. cerevisiae deletion strains, locus YOL147C, strain pex11, active compounds read low",0.996
same,normalized growth,"S. cerevisiae deletion strains, locus YOR001W, strain rrp6, active compounds read low",0.985
same,normalized growth,"S. cerevisiae deletion strains, locus YOR061W, strain CKA2, active compounds read low",0.994
same,normalized growth,"S. cerevisiae deletion strains, locus YOR069W, strain VPS5, active compounds read low",1
same,normalized growth,"S. cerevisiae deletion strains, locus YOR070C, strain gyp1, active compounds read low",0.99
same,normalized growth,"S. cerevisiae deletion strains, locus YOR080W, strain dia2, active compounds read low",0.993
same,normalized growth,"S. cerevisiae deletion strains, locus YOR083W, strain WHI5, active compounds read low",0.976
same,normalized growth,"S. cerevisiae deletion strains, locus YOR106W, strain vam3, active compounds read low",0.972
same,normalized growth,"S. cerevisiae deletion strains, locus YOR136W, strain idh2, active compounds read low",0.993
same,normalized growth,"S. cerevisiae deletion strains, locus YOR144C, strain elg1, active compounds read low",1
same,normalized growth,"S. cerevisiae deletion strains, locus YOR184W, strain ser1, active compounds read low",0.984
same,normalized growth,"S. cerevisiae deletion strains, locus YOR231W, strain MKK1, active compounds read low",0.973
same,normalized growth,"S. cerevisiae deletion strains, locus YOR265W, strain rbl2, active compounds read low",0.982
same,normalized growth,"S. cerevisiae deletion strains, locus YOR270C, strain vph1, active compounds read low",0.991
same,normalized growth,"S. cerevisiae deletion strains, locus YOR290C, strain snf2, active compounds read low",0.993
same,normalized growth,"S. cerevisiae deletion strains, locus YOR316C, strain cot1, active compounds read low",0.998
same,normalized growth,"S. cerevisiae deletion strains, locus YPL051W, strain arl3, active compounds read low",0.996
same,normalized growth,"S. cerevisiae deletion strains, locus YPL055C, strain LGE1, active compounds read low",0.953
same,normalized growth,"S. cerevisiae deletion strains, locus YPL078C, strain atp4, active compounds read low",0.994
same,normalized growth,"S. cerevisiae deletion strains, locus YPL106C, strain sse1, active compounds read low",1.08
same,normalized growth,"S. cerevisiae deletion strains, locus YPL240C, strain hsp82, active compounds read low",1
same,normalized growth,"S. cerevisiae deletion strains, locus YPL241C, strain CIN2, active compounds read low",0.0715 (active)
same,normalized growth,"S. cerevisiae deletion strains, locus YPL256C, strain CLN2, active compounds read low",0.959
same,normalized growth,"S. cerevisiae deletion strains, locus YPR119W, strain clb2, active compounds read low",1
same,normalized growth,"S. cerevisiae deletion strains, locus YPR141C, strain kar3, active compounds read low",1.02
same,normalized growth,"S. cerevisiae deletion strains, locus YPR163C, strain tif3, active compounds read low",0.986
same,normalized growth,"S. cerevisiae deletion strains, locus YPR167C, strain met16, active compounds read low",1
same,normalized growth,"S. cerevisiae deletion strains, strain wtn01, active compounds read low",0.998
same,normalized growth,"S. cerevisiae strains, strain wild type, active compounds read low",0.997
